The results in this text go back to PubChem BioAssay AID463173 (ICCB-Longwood Screening Facility, Harvard Medical School, 2010).

The structures appear in SMILES notation. About 4,300 (8.3%) of roughly 52,000 compounds were called active. Shown is part of a subset that was picked to be rich in actives. A number with no mark means an inactive call. No stated cut-off is given here; in the data, active means survival mostly below about 52% (no sharp cut-off); inactive means mostly above about 56%.

For the test, the system named is DeltatarO mutant. The test can be described thus: growth inhibition of S. aureus wild type versus tarO mutant, primary screen, teichoic acid synthesis inhibitors, RN4220, OD600 (AID 463173). The note with it: OD600, 18 h, hits give low values, screened at 18.75 µg/mL (by protocol).
Regarding `CCSc1nc2ccc(N)cc2s1`, the survival was 108%.

As to `COc1cccc2cc(C(=O)N3CCCCC3)c(=O)oc12`, the survival was 85%.

With `CCc1cc(=O)[nH]c(SCc2nc(-c3ccccc3C)no2)n1`, the survival was 84%.

Turning to `Oc1ccc(Nc2nc(-c3ccc(O)cc3)cs2)cc1`, the survival is 1% (active).

On to `CCCCCn1c(C(C)NC(=O)c2ccccc2)nc2ccccc21` (stereo unspecified), for which the survival is 81%.

With `O=C(Nc1ccccc1)c1ccncc1`, the survival is 97%.

Turning to `COc1ccc(NC(=O)C(C)N2CCN(C)CC2)cc1` (stereo unspecified), the survival was 86%.

On to `COc1ccc2c(CNCCc3ccco3)c(C(=O)O)n(Cc3ccccc3)c2c1`, for which the survival is 101%.

For the compound `CCOc1cc2c(cc1OCC)C(CC(=O)O)N(C(=O)Nc1ccc(Br)c(C)c1)CC2` (stereo unspecified), the survival was 81%.

Turning to `Cc1cccc(C(=O)N2CCc3cc(CNS(=O)(=O)c4cccs4)ccc32)c1`, the survival was 74%.

Regarding `O=C(Nc1ccc(Br)cc1)c1cc2nc(-c3ccccc3)cc(-c3ccccc3)n2n1`, the survival is 65%.

Consider `CCC(Cn1nnc2ccccc2c1=O)NC(=O)Nc1cc(OC)cc(OC)c1` (stereo unspecified), for which the survival is 88%.

Regarding `CCOc1ccc(NS(=O)(=O)c2ccc3c(c2)CCCN3C(=O)C2CCC2)cc1`, the survival was 67%.

With `CCOc1ccc(C(=O)NCCc2csc(-c3cccnc3)n2)cc1`, the survival is 81%.

As for `Cc1ccc(C)c(CSc2nc(-c3ccccc3F)nc3c2Cc2c(CO)cnc(C)c2O3)c1`, the survival was 108%.

`O=C(CCn1cccn1)NCc1ccc(Cl)cc1`: the survival is 73%.

Take `O=C(Nc1nnc(S(=O)(=O)N2CCc3ccccc32)s1)c1cccc(Cl)c1`: the survival is 1% (active).

On to `CCC(=O)NC1CCNCC1`, for which the survival is 76%.

As for `Cc1nn(CCCC(=O)Nc2ccccc2C(F)(F)F)c(=O)c2c1sc1ccccc12`, the survival was 74%.

In the case of `COc1ccc(NC(=O)c2noc3c2CCCC3)cc1Cl`, the survival was 83%.

Consider `Cc1cccc(C)c1-n1ncc(C(=O)NCCN2CCOCC2)c1C1CCN(C(=O)OC(C)(C)C)CC1`, for which the survival is 101%.

For `CCCCN(C)CC(O)Cn1cc(/C=C/C(=O)c2ccc(C)cc2)c2ccccc21` (stereo unspecified), the survival was 6% (active).

For the compound `COc1ccc(CNCCC(c2ccc(C)cc2)c2ccco2)cc1` (stereo unspecified), the survival was 64%.

With `O=C(NC(=O)c1ccc(F)cc1)Nc1ccc(-c2cc(C(F)(F)F)nn2-c2ccccc2)cc1`, the survival is 61%.

On to `CC1CCCCN1C(=O)Cn1ncc2c3ccccc3n(Cc3ccccc3F)c2c1=O` (stereo unspecified), for which the survival was 32% (active).

As to `O=C(Nc1nnc(S(=O)(=O)N2CCCCCC2)s1)c1ccccc1`, the survival was 38% (active).

`Cc1oc2ncn(C)c(=O)c2c1C(=O)N1CCN(c2ccc(Cl)cc2)CC1`: the survival was 61%.

As to `CCC(C)NC(=O)c1cc2cc(S(=O)(=O)N3CCCCC3)ccc2n1C` (stereo unspecified), the survival is 55%.

For the compound `CC(C)(C)OC(=O)N1CCC(c2c(C(=O)Nc3ccc4c(c3)OCCO4)cnn2-c2ccccc2)CC1`, the survival was 96%.

As for `CC(C)c1ccc(NC(=O)CSC2=Nc3ccccc3C3=NC(CC(=O)NCCc4ccccc4)C(=O)N23)cc1` (stereo unspecified), the survival is 72%.

In the case of `Cc1ccc(OCC(=O)Nc2ccc3nc(SCc4ccccc4)sc3c2)cc1`, the survival was 81%.

Consider `COc1ccccc1OCC(=O)NCC1(N(C)C)CCCCC1`, for which the survival is 91%.

In the case of `O=C1CN(C(=O)COc2ccccc2)C(c2ccc(F)cc2)c2cc(Br)ccc2N1` (stereo unspecified), the survival is 33% (active).

Regarding `NC(=O)CSc1nc2cc3c(cc2c(=O)n1CCCCCC(=O)NCc1ccc2c(c1)OCO2)OCO3`, the survival was 81%.

For `O=S(=O)(NCc1csc(-c2ccccc2)n1)c1cccc(F)c1`, the survival was 79%.

For the compound `O=C(Nc1cc2c(s1)CCCC2)c1ccccc1`, the survival was 46% (active).

Regarding `Cc1ccccc1CS(=O)(=O)c1ncc(Cl)c(C(=O)Nc2nnc(C(C)C)s2)n1`, the survival was 30% (active).

Consider `COc1cc(OC)c(C2Nc3ccccc3-c3nnc(SCc4ccccc4)nc3O2)cc1OC` (stereo unspecified), for which the survival was 54%.

On to `COc1ccc(NC(=O)Cn2ccn(-c3ccccc3)c(=O)c2=O)cc1`, for which the survival is 52%.

In the case of `O=C(NC1CCCCC1)c1ccc2c(c1)N(Cc1cccc(F)c1)C(=O)c1ccccc1S2`, the survival was 88%.

Take `CC(=O)N1CCc2cc(C(=O)C[n+]3ccccc3)ccc21`: the survival is 91%.

Consider `CCc1ccccc1NC(=O)C(=O)NCC(c1cccnc1)N1CCc2ccccc21` (stereo unspecified), for which the survival is 58%.

For the compound `Cn1c(=O)n(C)c2cc(N3CCOCC3)c(NS(=O)(=O)c3ccc(F)cc3)cc21`, the survival was 126%.

Regarding `COc1cc(Cl)c(C)cc1NC(=O)c1cc(S(=O)(=O)N2CCCC2)ccc1F`, the survival is 37% (active).

`Cc1cc2oc(C(=O)Nc3cccc(-c4nc5ccccc5o4)c3)c(C)c2cc1Cl`: the survival was 80%.

In the case of `COc1ccc(NS(=O)(=O)c2ccc3[nH]c(=O)ccc3c2)cc1OC`, the survival was 98%.

With `Cc1ccc(Cl)cc1N1CCN(C(=O)c2c(C)oc3ncnc(N4CCCCC4)c23)CC1`, the survival is -4% (active).

As to `Cc1ccc2nc(-c3ccc(N4CCOCC4)cc3)c(Nc3ccccc3C)n2c1`, the survival is 71%.

As to `Cc1ccc(C)c(Cn2c(C3CC(=O)N(c4ccccc4C)C3)nc3ccccc32)c1` (stereo unspecified), the survival was 80%.

As for `Cc1cc(OC(C)C(=O)N(Cc2ccco2)Cc2ccco2)cc(C)c1Cl` (stereo unspecified), the survival is 35% (active).

Consider `Cc1ccc(-n2c(SCc3nc(-c4ccc(Cl)cc4)no3)nnc2-c2ccncc2)cc1`, for which the survival was 37% (active).

Consider `O=C(c1cnn(-c2ccc(F)cc2)c1-n1cccc1)N1CCN(c2cccc(Cl)c2)CC1`, for which the survival was 70%.

`O=C(NC1CCCCCC1)c1ccc2c(c1)sc1nc(-c3ccc(F)cc3)cn12`: the survival was 85%.

Take `CCOc1ccccc1CN(CCc1ccc2c(c1)OCO2)Cc1ccccn1`: the survival is 77%.

As to `Cc1ccc(C)c(NC(=O)c2nnn(CC(=O)Nc3cccc(C)c3C)c2N)c1`, the survival is 98%.

Turning to `CSc1nc2sc3c(c2c(=O)n1-c1ccc(C)cc1)CCCC3`, the survival is 39% (active).

Regarding `Cc1cccc(-c2nc(CCNC(=O)Cc3ccccc3)cs2)c1`, the survival was 17% (active).

For the compound `CC(=O)c1ccc(NC(=O)Cn2cnc3nc4c(cc3c2=O)CC(C)CC4)cc1` (stereo unspecified), the survival was 60%.

On to `O=C1CCc2cc(S(=O)(=O)NC(C(=O)Nc3ccc(F)cc3)c3ccccc3)ccc2N1` (stereo unspecified), for which the survival is 100%.

`COc1ccc(-c2ccc(=O)n(CC(=O)Nc3ccc(N(C)C)cc3)n2)cc1`: the survival is 90%.

For `CCOC(=O)C1CCN(C(=O)Cn2ncc3c4ccccc4n(Cc4ccccc4F)c3c2=O)CC1`, the survival was 84%.

For `CCC(=O)Nc1ccc2nc3c(=O)n(C)c(=O)n(C)c3nc2c1`, the survival was 66%.

For the compound `CCCc1ccc(OC(C)c2nc(-c3ccc(-n4cccc4)cc3)no2)cc1` (stereo unspecified), the survival was 52% (active).

Take `Cc1ccc(-n2ncc(C(=O)NCc3ccccc3C)c2-n2cccc2)cc1`: the survival was 74%.

For `CCc1ccccc1NC(=O)CN1CCCN(Cc2cc(C)ccc2C)S1(=O)=O`, the survival was 94%.

On to `CCC(=O)N1CCc2cc(Br)cc(S(=O)(=O)CCC(=O)NCCc3ccccc3Cl)c21`, for which the survival is 72%.

Regarding `O=C(NCCn1cc(SCc2ccccc2)c2ccccc21)c1cccs1`, the survival is 54% (active).

On to `Cc1cccc(NC(=O)C(=O)NCC(c2cccnc2)N2CCc3ccccc32)c1C` (stereo unspecified), for which the survival was 53%.

As for `O=C(c1cc2ccc3cccnc3c2[nH]1)N1CCN(c2ccc(Cl)cc2)CC1`, the survival is 84%.

On to `Cn1ncc2c(Nc3cccc(F)c3)ncnc21`, for which the survival was 117%.

For the compound `CCC1CN(C(=O)N2CCC(C(=O)NCc3ccc(OC)cc3OC)CC2)c2cc(C)ccc2O1` (stereo unspecified), the survival was 79%.

As to `Cc1ccc(/C=C/C(=O)Nc2ccccc2C(N)=O)o1`, the survival was 64%.

`Clc1ccc(CCNc2ncnc3c2c(-c2ccccc2)cn3-c2ccccc2)cc1`: the survival was 94%.

For the compound `CCOC(=O)c1c(C)[nH]c(CCC(=O)NC(C)c2ccccc2)c1C` (stereo unspecified), the survival is 94%.

Consider `C=Cc1ccc(Cn2nc(-c3ccc(C)c(S(=O)(=O)N(CC)CC)c3)ccc2=O)cc1`, for which the survival was 53%.

Regarding `Cc1cc2oc(C(=O)Nc3ccc(S(=O)(=O)N4CCCCCC4)cc3)cc(=O)c2cc1C`, the survival was 42% (active).

For `CCOC(=O)c1c(S(=O)(=O)NCC(=O)NCc2ccccc2Cl)c(C)n(C)c1C`, the survival is 97%.

Take `Cc1ccc(-n2nc(C)c3c(C(=O)NCCc4ccccc4)cc(C)nc32)cc1`: the survival is 70%.

In the case of `COC(=O)c1scc(-c2ccc(C)cc2)c1S(=O)(=O)N1CCN(c2ccc(OC)cc2)CC1`, the survival is 60%.

As for `COC(=O)c1cccc(NC(=O)c2nsc3ccccc23)c1`, the survival was -1% (active).

Regarding `O=C(CNCc1ccccc1F)Nc1ccc(N2CCCC2)cc1`, the survival is 102%.

Regarding `COc1ccc(N2CCN(C(=O)c3nc(-c4ccc(Cl)cc4)n4c3CCCCC4)CC2)cc1`, the survival was 81%.

`COc1cccc(-c2nc(SCC(=O)NC3CCCC3)c(-c3ccc(C)cc3)[nH]2)c1`: the survival was 107%.

For the compound `COc1ccc2nc(SCC(=O)NC3CCCCC3C)c(C#N)cc2c1` (stereo unspecified), the survival is 89%.

`COc1ccccc1CNC(=O)CSc1ncc2c(n1)-c1ccccc1N(Cc1ccc(C)cc1)S2(=O)=O`: the survival was 64%.

On to `CCN(c1ccc(Cl)cc1)S(=O)(=O)c1nnc(NC(=O)c2ccco2)s1`, for which the survival was 67%.

As for `CCn1cc(C(=O)N2CCN(c3ccc(F)cc3)CC2)c(=O)c2cc(S(=O)(=O)N(C)C3CCCCC3)ccc21`, the survival is 73%.

Regarding `CCCSc1ncc(Cl)c(C(=O)N(Cc2ccccc2)c2ccc(OC)cc2)n1`, the survival was 45% (active).

As for `Cc1nnc2c(Nc3ccccc3I)nc3nonc3n12`, the survival was 77%.

`O=C(Cn1ncc2c(=O)oc3ccccc3c21)N1CCN(c2ccc(Cl)cc2)CC1`: the survival was 93%.

With `O=C(CSc1nccn1Cc1ccccc1)NCc1ccccc1Cl`, the survival is 92%.

In the case of `COC(=O)c1sccc1S(=O)(=O)N(CC(=O)NCc1ccc(C)cc1)c1ccc(C)c(C)c1`, the survival is 68%.

As to `COc1ccc(N2CCN(Cc3nc(-c4ccc(C)cc4)no3)CC2)cc1`, the survival is 48%.

On to `CCOC(=O)c1ccc(N2C(=O)c3n[nH]c(C)c3C2c2ccc(C(C)(C)C)cc2)cc1` (stereo unspecified), for which the survival is 87%.

With `Cn1nnnc1SCC(=O)N1CCCc2ccccc21`, the survival is 81%.

For `CCS(=O)(=O)N1CCc2cc(C(=O)Nc3ccc(OC)cc3OC)ccc21`, the survival is 44% (active).

As for `COC(=O)c1ccc(-c2nc(-c3ccc(OC)c(OC)c3)no2)cc1`, the survival was 64%.

As to `Cc1cccc(N(C)S(=O)(=O)c2nnc(NC(=O)c3cccs3)s2)c1`, the survival is 26% (active).

As to `Cc1cccc(Cn2cc(S(=O)(=O)c3cccc(Cl)c3)c(=O)c3cc(F)c(N4CCOCC4)cc32)c1`, the survival was 85%.

Regarding `CC(C)c1ccc(CNC(=O)c2ccc(N3CCCC3)c(NC(=O)NCc3ccc(F)cc3)c2)cc1`, the survival was 47% (active).

As to `COc1ccc(CNC(=O)CSc2nc(-c3ccc(OC)c(OC)c3)cc(C(F)(F)F)n2)cc1`, the survival was 72%.
